Targets with a hit are over-represented here; the source holds about 7,900 in all. About 0.6% of all pairs of compound and target were hits. A number with no mark means an inactive call.
Experiments:
Assay in all cases: log2 fold change, soluble protein after heating vs DMSO (PISA); higher = thermal stabilisation; K562 cells, 10 uM, 30 min; active = over 0.2 and 3.5 SD of the protein, either way, in both replicates (recomputed)
[1] = compound: CC1=C(C=C(C=C1)NC(=O)C2=CC(=CC=C2)C(C)(C)C#N)NC3=CC4=C(C=C3)N=CN(C4=O)C
Summary of the method: (§1)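 Aliquots of K562 cells (2×10^6 cells/mL) treated with 10 μM compound for 30 min were heated for 3 min over 48°C-58°C. After pooling and extraction in PBS with 0.5% NP-40 at 4°C, soluble protein from a 21,000xg, 90 min spin was quantified by TMTpro 16plex LC-MS/MS with channel sums equalised. Thermal stability is expressed against control samples, from duplicates, as a log2 fold change.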

[2] = compound: CC1=C(C=C(C=C1)NC(=O)C2=CC(=CC=C2)N(C)C)NC(=O)C3=CC=C(C=C3)O
Summary of the method: as §1

[3] = compound: CC1=CC=C(C=C1)SC2=C3C=C(SC3=CN=C2)C(=O)N
Summary of the method: as §1

[4] = compound: CC1=NC(=CC=C1)C2=C(N=C(N2)C(C)(C)C)C3=CC4=NC=CN=C4C=C3
Summary of the method: as §1

Nexturastat A = compound: CCCCN(Cc1ccc(C(=O)NO)cc1)C(=O)Nc1ccccc1 [Nexturastat A]
Summary of the method: as §1

vemurafenib = compound: CCCS(=O)(=O)Nc1ccc(F)c(C(=O)c2c[nH]c3ncc(-c4ccc(Cl)cc4)cc23)c1F [vemurafenib]
Summary of the method: as §1

[5] = compound: CCCS(=O)(=O)Nc1ccc(F)c(C(=O)c2c[nH]c3ncc(Cl)cc23)c1F
Summary of the method: as §1

[6] = compound: CCCc1cc(C)[nH]c(=O)c1CNC(=O)c1cc(-c2ccnc(N3CCN(C)CC3)c2)cc2c1cnn2C(C)C
Summary of the method: as §1

givinostat = compound: CCN(CC)Cc1ccc2cc(COC(=O)Nc3ccc(C(=O)NO)cc3)ccc2c1 [givinostat]
Summary of the method: as §1

barasertib = compound: CCN(CCCOc1ccc2c(Nc3cc(CC(=O)Nc4cccc(F)c4)[nH]n3)ncnc2c1)CCOP(=O)(O)O [barasertib]
Summary of the method: as §1

[7] = compound: CC[C@@H]1C(=O)N(C)c2cnc(Nc3ccc(C(=O)NC4CCN(C)CC4)cc3OC)nc2N1C1CCCC1
Summary of the method: as §1

volasertib = compound: CC[C@@H]1C(=O)N(C)c2cnc(Nc3ccc(C(=O)N[C@H]4CC[C@H](N5CCN(CC6CC6)CC5)CC4)cc3OC)nc2N1C(C)C [volasertib]
Summary of the method: as §1

[8] = compound: CC[C@H](C)N1C=C(C2=C(C=C(C=C21)C3=CN=C(C=C3)N4CCNCC4)C(=O)NCC5=C(C=C(NC5=O)C)C)C
Summary of the method: as §1

epoxomicin = compound: CC[C@H](C)[C@@H](C(=O)N[C@@H]([C@@H](C)O)C(=O)N[C@@H](CC(C)C)C(=O)[C@]1(CO1)C)NC(=O)[C@H]([C@@H](C)CC)N(C)C(=O)C [epoxomicin]
Summary of the method: as §1

[9] = compound: CCn1c(C(=O)N(C2CC2)C2CC2)cc2c3c(ncn3C)c(Nc3cc(C)n(C)n3)nc21
Summary of the method: as §1

[10] = compound: CCn1cc(-c2ccnc3[nH]c(-c4cccc(CN(C)C)c4)cc23)c(-c2ccc(NC(=O)N(C)C)cc2)n1
Summary of the method: as §1

[11] = compound: CN(C)CC(=O)Nc1ccc2[nH]c(=O)c3ccccc3c2c1
Summary of the method: as §1

rosiglitazone = compound: CN(CCOC1=CC=C(C=C1)C[C@H]2C(=O)NC(=O)S2)C3=CC=CC=N3 (racemic) [rosiglitazone]
Summary of the method: as §1

[12] = compound: CN1C2=C(C3=C1C(=O)N(N=C3)CC4=CC(=CC=C4)N)SC(=C2)S(=O)C
Summary of the method: as §1

[13] = compound: CN1CCC(CNc2ccc3ncc(-c4cccc(OC(F)(F)F)c4)n3n2)CC1
Summary of the method: as §1

Chain of UniProt P52895 (P52895 whole entry, looked up): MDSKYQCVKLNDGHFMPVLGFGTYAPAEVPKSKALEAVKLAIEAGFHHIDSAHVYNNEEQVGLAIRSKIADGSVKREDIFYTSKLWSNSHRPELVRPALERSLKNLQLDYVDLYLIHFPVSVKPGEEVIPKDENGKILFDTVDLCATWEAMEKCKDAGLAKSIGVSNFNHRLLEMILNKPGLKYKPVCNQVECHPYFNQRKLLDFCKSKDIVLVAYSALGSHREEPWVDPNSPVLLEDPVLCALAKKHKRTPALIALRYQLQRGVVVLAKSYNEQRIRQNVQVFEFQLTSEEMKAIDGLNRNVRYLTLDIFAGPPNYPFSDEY
Chain of UniProt O43823 (O43823 whole entry, looked up): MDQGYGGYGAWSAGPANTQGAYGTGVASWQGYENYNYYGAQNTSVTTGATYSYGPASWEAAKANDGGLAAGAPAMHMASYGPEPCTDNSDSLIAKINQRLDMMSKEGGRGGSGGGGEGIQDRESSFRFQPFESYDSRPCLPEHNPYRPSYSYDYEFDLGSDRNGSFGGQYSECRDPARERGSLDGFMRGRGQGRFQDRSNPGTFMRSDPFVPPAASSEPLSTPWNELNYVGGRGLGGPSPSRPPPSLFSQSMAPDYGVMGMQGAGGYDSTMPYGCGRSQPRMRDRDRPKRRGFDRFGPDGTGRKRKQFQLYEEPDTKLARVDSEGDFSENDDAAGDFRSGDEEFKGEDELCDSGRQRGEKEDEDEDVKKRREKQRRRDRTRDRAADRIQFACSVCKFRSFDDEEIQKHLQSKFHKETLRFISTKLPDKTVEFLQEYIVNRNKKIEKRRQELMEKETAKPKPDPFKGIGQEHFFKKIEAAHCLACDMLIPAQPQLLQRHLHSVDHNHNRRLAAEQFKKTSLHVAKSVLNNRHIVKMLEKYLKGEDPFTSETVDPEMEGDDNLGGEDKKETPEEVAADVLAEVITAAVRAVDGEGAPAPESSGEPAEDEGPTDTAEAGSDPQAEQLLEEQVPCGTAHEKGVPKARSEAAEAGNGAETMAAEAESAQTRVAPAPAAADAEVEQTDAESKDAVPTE
Chain of UniProt Q9Y3D8 (Q9Y3D8 whole entry, looked up): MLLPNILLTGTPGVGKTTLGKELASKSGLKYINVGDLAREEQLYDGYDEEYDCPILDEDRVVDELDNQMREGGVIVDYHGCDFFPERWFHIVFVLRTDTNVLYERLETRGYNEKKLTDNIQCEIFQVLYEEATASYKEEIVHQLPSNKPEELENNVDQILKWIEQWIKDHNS
Chain of UniProt Q9BRQ8 (Q9BRQ8 whole entry, looked up): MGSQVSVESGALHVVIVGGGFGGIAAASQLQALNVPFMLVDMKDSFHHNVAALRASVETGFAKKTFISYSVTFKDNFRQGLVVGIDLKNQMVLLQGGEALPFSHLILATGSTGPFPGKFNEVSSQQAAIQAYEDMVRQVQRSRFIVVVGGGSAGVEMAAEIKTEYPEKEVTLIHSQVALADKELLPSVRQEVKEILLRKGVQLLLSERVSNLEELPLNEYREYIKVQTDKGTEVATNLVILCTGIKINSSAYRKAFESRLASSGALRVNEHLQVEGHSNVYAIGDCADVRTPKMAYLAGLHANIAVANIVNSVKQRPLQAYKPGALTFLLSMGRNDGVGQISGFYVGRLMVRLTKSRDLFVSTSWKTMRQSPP
Chain of UniProt P42330 (P42330 whole entry, looked up): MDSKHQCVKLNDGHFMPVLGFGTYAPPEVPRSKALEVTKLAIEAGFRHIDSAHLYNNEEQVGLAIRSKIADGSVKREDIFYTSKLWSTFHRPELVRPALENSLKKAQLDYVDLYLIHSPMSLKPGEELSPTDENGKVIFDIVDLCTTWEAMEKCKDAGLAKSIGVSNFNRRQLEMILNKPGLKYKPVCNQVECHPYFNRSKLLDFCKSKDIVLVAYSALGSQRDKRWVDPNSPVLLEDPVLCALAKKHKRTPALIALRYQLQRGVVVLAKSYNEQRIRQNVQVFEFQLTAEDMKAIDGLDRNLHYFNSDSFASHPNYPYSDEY
Chain of UniProt O95433 (O95433 whole entry, looked up): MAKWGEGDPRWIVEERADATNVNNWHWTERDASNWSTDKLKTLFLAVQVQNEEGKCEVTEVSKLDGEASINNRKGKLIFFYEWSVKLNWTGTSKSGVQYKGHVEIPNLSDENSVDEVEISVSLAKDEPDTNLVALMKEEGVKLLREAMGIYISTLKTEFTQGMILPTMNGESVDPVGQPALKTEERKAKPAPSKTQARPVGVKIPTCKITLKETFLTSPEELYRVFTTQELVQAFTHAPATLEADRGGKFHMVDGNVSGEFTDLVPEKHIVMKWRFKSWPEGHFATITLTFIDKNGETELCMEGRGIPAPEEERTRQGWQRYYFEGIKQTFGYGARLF
Chain of UniProt O94973 (O94973 whole entry, looked up): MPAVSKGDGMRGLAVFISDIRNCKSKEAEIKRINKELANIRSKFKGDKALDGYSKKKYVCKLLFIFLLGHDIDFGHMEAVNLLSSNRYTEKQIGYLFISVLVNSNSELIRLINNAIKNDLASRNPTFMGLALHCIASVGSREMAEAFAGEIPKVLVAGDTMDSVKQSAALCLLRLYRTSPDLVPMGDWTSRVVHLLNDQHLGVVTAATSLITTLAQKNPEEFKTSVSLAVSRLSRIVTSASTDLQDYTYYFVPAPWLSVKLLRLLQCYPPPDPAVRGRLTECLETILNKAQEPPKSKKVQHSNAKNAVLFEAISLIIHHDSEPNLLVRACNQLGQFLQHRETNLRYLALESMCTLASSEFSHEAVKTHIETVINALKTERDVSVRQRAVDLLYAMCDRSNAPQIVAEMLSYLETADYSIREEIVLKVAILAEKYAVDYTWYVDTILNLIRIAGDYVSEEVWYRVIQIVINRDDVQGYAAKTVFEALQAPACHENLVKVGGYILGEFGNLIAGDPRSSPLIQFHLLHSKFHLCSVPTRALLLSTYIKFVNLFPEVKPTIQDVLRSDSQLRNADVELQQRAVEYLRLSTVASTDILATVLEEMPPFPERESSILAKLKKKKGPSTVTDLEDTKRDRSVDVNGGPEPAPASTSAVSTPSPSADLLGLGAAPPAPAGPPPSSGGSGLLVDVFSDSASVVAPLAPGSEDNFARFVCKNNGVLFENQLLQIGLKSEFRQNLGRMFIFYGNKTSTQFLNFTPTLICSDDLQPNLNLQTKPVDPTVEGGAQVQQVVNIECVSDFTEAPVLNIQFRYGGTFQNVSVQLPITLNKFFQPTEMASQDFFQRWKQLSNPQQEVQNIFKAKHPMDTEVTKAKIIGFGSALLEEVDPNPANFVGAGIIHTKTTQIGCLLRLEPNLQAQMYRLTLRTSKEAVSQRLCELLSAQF
Chain of UniProt Q9P287 (Q9P287 whole entry, looked up): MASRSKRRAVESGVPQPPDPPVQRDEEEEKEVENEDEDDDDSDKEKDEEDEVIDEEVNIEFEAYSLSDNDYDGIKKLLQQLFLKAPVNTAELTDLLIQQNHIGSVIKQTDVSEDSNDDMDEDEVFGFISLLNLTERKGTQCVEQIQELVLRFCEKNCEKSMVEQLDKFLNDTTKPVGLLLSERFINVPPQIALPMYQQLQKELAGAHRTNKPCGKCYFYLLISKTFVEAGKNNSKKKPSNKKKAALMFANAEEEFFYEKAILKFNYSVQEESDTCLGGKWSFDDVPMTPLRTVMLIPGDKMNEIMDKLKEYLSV
Chain of UniProt Q9UII2 (Q9UII2 whole entry, looked up): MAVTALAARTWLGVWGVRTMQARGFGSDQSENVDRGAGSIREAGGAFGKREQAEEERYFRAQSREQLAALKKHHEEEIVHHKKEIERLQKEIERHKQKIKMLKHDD
Chain of UniProt Q13685 (Q13685 whole entry, looked up): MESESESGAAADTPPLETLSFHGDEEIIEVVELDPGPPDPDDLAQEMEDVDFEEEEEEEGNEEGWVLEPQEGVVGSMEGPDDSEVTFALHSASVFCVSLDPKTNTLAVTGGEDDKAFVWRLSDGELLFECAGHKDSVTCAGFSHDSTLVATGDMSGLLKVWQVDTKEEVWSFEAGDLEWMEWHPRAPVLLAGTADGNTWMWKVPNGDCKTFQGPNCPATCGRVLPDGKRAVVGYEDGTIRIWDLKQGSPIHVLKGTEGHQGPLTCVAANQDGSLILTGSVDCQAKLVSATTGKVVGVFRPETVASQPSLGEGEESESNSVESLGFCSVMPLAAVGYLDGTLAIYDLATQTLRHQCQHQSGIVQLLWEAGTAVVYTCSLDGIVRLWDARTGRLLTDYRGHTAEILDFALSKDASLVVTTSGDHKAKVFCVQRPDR
Chain of UniProt P33121 (P33121 whole entry, looked up): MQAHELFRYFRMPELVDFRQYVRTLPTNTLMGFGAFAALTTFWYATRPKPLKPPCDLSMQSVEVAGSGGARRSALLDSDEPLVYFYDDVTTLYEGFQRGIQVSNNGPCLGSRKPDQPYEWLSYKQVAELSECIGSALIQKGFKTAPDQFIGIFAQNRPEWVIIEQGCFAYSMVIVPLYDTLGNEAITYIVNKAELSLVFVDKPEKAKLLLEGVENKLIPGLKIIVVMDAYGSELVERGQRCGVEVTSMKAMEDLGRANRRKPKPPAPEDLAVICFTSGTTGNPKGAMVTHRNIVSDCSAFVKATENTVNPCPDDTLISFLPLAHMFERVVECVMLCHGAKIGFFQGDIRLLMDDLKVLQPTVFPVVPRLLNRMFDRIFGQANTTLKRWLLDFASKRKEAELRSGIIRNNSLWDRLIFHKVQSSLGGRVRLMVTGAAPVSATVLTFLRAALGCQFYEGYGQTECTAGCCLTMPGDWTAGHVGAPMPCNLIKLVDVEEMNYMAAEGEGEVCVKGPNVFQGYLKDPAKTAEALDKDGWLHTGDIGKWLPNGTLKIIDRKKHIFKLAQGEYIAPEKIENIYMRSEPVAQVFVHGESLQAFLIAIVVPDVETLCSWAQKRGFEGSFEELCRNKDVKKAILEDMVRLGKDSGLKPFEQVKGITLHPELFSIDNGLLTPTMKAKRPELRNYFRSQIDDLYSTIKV

Row | Target | log2 fold change [1] | log2 fold change [2] | log2 fold change [3] | log2 fold change [4] | log2 fold change (Nexturastat A) | log2 fold change (vemurafenib) | log2 fold change [5] | log2 fold change [6] | log2 fold change (givinostat) | log2 fold change (barasertib) | log2 fold change [7] | log2 fold change (volasertib) | log2 fold change [8] | log2 fold change (epoxomicin) | log2 fold change [9] | log2 fold change [10] | log2 fold change [11] | log2 fold change (rosiglitazone) | log2 fold change [12] | log2 fold change [13]
1 | ARAF (UniProt P10398) | 0.063 | -0.049 | -0.069 | -0.007 | 0.003 | 0.064 | 0.123 | 0.019 | 0.029 | 0.074 | 0.053 | 0.311 | 0.129 | 0.013 | -0.041 | -0.002 | 0.054 | 0.047 | -0.025 | -0.132
2 | ATAD3A isoform 2 (UniProt Q9NVI7) | -0.04 | 0.005 | 0.007 | 0.017 | 0.207 | 0.033 | 0.052 | 0 | 0.045 | 0.009 | -0.145 | -0.202 | 0.038 | 0.05 | -0.055 | 0.033 | 0.018 | 0.007 | 0.177 | -0.319 (active)
3 | ARL6IP4 (UniProt Q66PJ3) | -0.048 | 0.016 | -0.005 | 0 | 0.001 | -0.07 | -0.019 | -0.038 | 0.005 | -0.01 | 0.008 | -0.009 | -0.023 | 0.014 | 0.015 | -0.025 | 0.001 | 0.017 | -0.065 | 0.01
4 | ATP5IF1 (UniProt Q9UII2) | -0.035 | 0.009 | -0.005 | 0.021 | -0.041 | -0.078 | -0.043 | -0.022 | -0.005 | 0.026 | -0.149 | 0.141 | -0.078 | -0.041 | 0.021 | 0.013 | -0.13 | -0.02 | -0.04 | 0.037
5 | APLP2 (UniProt Q06481) | 0.088 | -0.043 | -0.003 | -0.009 | -0.053 | -0.033 | 0.011 | 0.018 | -0.041 | -0.04 | 0.076 | -0.04 | -0.092 | 0.017 | 0.089 | 0.006 | -0.106 | -0.026 | -0.004 | 0.179
6 | ACSL1 (UniProt P33121) | 0.01 | 0.01 | 0.031 | 0.056 | -0.115 | -0.021 | 0.041 | -0.018 | -0.034 | -0.002 | -0.09 | -0.183 | 0.012 | 0.018 | 0.05 | -0.031 | 0 | 0.003 | -0.064 | -0.393 (active)
7 | BCCIP (UniProt Q9P287) | -0.023 | -0.015 | -0.009 | -0.01 | -0.002 | 0.02 | 0.036 | -0.004 | 0.035 | 0.033 | -0.009 | -0.047 | -0.005 | 0.092 | -0.04 | 0.033 | 0.019 | 0.042 | 0.047 | -0.043
8 | AAMP (UniProt Q13685) | 0 | -0.006 | -0.028 | -0.04 | 0.012 | -0.018 | 0.018 | -0.041 | 0.033 | -0.006 | 0.072 | 0.051 | -0.016 | -0.017 | 0.023 | -0.016 | 0.011 | 0.001 | -0.004 | 0.054
9 | AKR1C3 (UniProt P42330) | -0.034 | -0.207 | 0.268 | -0.007 | 0.022 | -0.032 | 0.066 | 0.289 | -0.003 | 0.014 | 0.011 | 0.009 | -0.01 | 0 | 0.131 | -0.247 | 0.067 | -0.06 | -0.127 | 0.214
10 | AKAP8 (UniProt O43823) | -0.082 | 0.029 | -0.03 | -0.009 | 0.313 (active) | -0.062 | -0.05 | -0.034 | -0.027 | 0.024 | 0.069 | -0.268 (active) | -0.017 | 0.003 | 0.02 | 0.026 | -0.03 | 0.017 | 0 | -0.131
11 | AKR1C2 (UniProt P52895) | -0.153 | -0.222 | -0.166 | -0.077 | 0.205 | -0.046 | -0.179 | 0.024 | 0.159 | -0.018 | 0.27 | 0.087 | 0.03 | -0.139 | -0.039 | 0.002 | -0.006 | -0.001 | 0.568 (active) | -0.016
12 | AK6 (UniProt Q9Y3D8) | 0.02 | -0.04 | 0.012 | 0.032 | -0.056 | 0.1 | 0.053 | 0.076 | 0.083 | 0.138 | -0.304 | -0.438 (active) | -0.001 | 0.08 | -0.081 | -0.007 | 0.148 | 0.074 | 0.027 | -0.322
13 | AP2A2 isoform 2 (UniProt O94973) | 0.084 | 0 | 0.01 | 0.049 | 0.004 | -0.008 | 0.002 | 0.038 | 0.003 | 0.002 | 0.026 | -0.021 | 0 | 0.048 | 0.01 | -0.012 | 0 | 0.012 | 0.008 | 0.089
14 | AIFM2 (UniProt Q9BRQ8) | 0.013 | 0 | 0 | -0.017 | 0.019 | -0.036 | -0.026 | 0.021 | 0.011 | -0.024 | 0.002 | -0.035 | -0.058 | -0.035 | -0.025 | -0.017 | 0.003 | 0.001 | -0.069 | 0.068
15 | AHSA1 (UniProt O95433) | -0.014 | 0.006 | 0 | 0.062 | -0.019 | 0.029 | 0.036 | -0.024 | -0.015 | 0.027 | -0.085 | -0.228 (active) | 0.038 | 0.023 | 0 | -0.052 | 0 | 0.027 | -0.06 | 0.038
16 | BOP1 (UniProt Q14137) | -0.06 | 0.007 | 0.015 | 0.023 | 0.162 | 0.047 | -0.006 | 0.055 | 0.09 | -0.054 | -0.072 | -0.328 | 0.019 | 0.002 | -0.023 | -0.075 | 0.009 | -0.053 | 0.228 | 0.141
